Source: PubChem BioAssay (National Center for Advancing Translational Sciences (NCATS))
PTHR1 ag – qHTS for PTHR1 Agonists: Primary Screen | Parathyroid hormone/parathyroid hormone-related peptide receptor (Homo sapiens), Q03431 | HEK293 GP2 PTHR1 cells, GloSensor cAMP luminescence, 1 h | Potency, µM (highest dose often 115 µM), without a hit: top-dose activation, hits mostly activators | 0.075% of 410,000 active | AID 743266, 2014; also: potency is read from the fitted curve at half-maximal effect; nearly all actives have a fitted effect of over 55% in size
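HEK-293-derived GP2 cells expressing PTHR1 and a GloSensor cAMP reporter, 3,000/well, plated overnight, given luciferin plus IBMX (each 0.5 mM as added) for 1 h at 37 °C, then compound for 1 h at 37 °C. Luminescence was read after 15 min at room temperature.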
GLP1R inv ag – qHTS of GLP-1 Receptor Inverse Agonists (Inhibition Mode) | Glucagon-like peptide 1 receptor (Homo sapiens), P43220 | HEK293 GLP-1R CRE-luciferase, luminescence, 24 h; GLP-1R form is constitutively active | Potency, µM (doses to about 38.3 µM), for inactives: at the top dose activity change, negative = inhibition, hits mostly inhibitors | 1.6% of 410,000 active; also: potency is read from the fitted curve at half-maximal effect; % is scaled to controls: 0 for no effect and ±100 for the full control effect; nearly all actives have a fitted effect of over 55% in size
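Inverse agonism was detected as reduced cAMP-driven luciferase luminescence after 24 h compound treatment. The cells were HEK293 clones expressing constitutively active human GLP-1R with the reporter. Reporter-only and GPR119 cell lines served as counterscreen controls.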
HEK293 tox – qHTS of GLP-1 Receptor Inverse Agonists: Cytotox Screen; HEK293 cAMP-luciferase reporter cells, luminescence, 24 h; AID 624418, 2012; Potency, µM (top dose mostly 38.3 µM), inactives show at the top dose activity change, negative = inhibition, actives largely listed as inhibitors; 0.13% of 410,000 active;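 also: loss of luciferase light is scored as toxicity; potency is read from the fitted curve at half-maximal effect; % is scaled to controls: 0 for no effect and ±100 for the full control effect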
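Seeding density was 200 cells/uL; after overnight-length (12 h) culture, 23 nL compounds went on for 24 h at 37 °C. Readout used a luciferase detection reagent, luminescence taken after 12 min at room temperature.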
IDH1 R132H inh – qHTS for Inhibitors of mutant isocitrate dehydrogenase 1 (IDH1): qHTS; Isocitrate dehydrogenase [NADP] cytoplasmic (Homo sapiens), O75874; Potency, µM (titrated, usually from 76.6 µM), without a hit: top-dose activity change, negative = inhibition, actives largely listed as inhibitors; IDH1-R132H enzyme, NADPH consumption, diaphorase/resazurin fluorescence; 0.093% of 390,000 active; also: potency is read from the fitted curve at half-maximal effect; % is scaled to controls: 0 for no effect and ±100 for the full control effect; nearly all actives have a fitted effect of over 65% in size
Target sequence (O75874 whole entry R132H, stated change not applied): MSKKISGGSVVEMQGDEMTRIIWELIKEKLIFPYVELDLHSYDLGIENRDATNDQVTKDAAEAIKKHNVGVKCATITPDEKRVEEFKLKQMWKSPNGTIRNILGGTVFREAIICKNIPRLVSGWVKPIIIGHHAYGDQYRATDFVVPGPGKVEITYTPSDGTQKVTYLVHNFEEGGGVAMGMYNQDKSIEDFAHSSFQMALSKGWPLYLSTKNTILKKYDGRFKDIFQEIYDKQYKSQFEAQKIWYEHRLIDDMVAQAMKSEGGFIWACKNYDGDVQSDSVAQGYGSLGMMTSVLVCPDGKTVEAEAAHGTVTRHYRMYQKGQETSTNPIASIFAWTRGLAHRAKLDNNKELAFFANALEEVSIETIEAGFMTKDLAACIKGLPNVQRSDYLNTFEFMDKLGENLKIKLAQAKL
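IDH1-R132H (0.5 ug/mL dispensed) in pH 7.5 Tris buffer was preincubated 30 min with compound, then given a substrate mix of 0.016 mM NADPH and 2 mM alpha-KG for 80 min at room temperature; remaining NADPH was read by diaphorase/resazurin fluorescence.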
LDHA inh – qHTS assay for inhibitors of human lactate dehydrogenase; purified LDHA, NADH/diaphorase-resazurin fluorescence; stronger effect = lower value; activity change, % (values are at about 110 or 230 µM); 0.15% of 480,000 active; in the data active = activity change below about -30%; inconclusive = mostly about -25% to -30%;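 also: plate controls were DMSO wells for no effect and wells without enzyme for full effect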
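Resorufin fluorescence (ex540/em590), read at 0 and 20 min after diaphorase/resazurin addition, reports the NADH left after a 5 min room-temperature reaction of 2 nM human LDH5 with 0.06 mM NADH and 0.2 mM pyruvate.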
GLP-1R agonist – qHTS of GLP-1 Receptor Agonists | HEK293 GLP-1R CRE-luciferase, luminescence, 4-6 h; cells express a hypersensitive GLP-1R form | Glucagon-like peptide 1 receptor (Homo sapiens), P43220 | AID 624172, 2012 | Potency, µM (titrated, usually from 45.6 µM), without a hit: top-dose activation, usual class: activators | 0.007% of 380,000 active; also: potency is read from the fitted curve at half-maximal effect; % of control where 0% means no effect
An asterisk follows results filed as active; i = inactive; ? = inconclusive; · = no result given; [ ] = another dose, or the depositor's remark. A selection: hits, their analogues and other compounds. The true share with any hit is near 1.7%. Unless noted, calls follow the shape of the dose curve; as a rule, active = well fitted curve in the direction sought with a large enough effect; inconclusive = small, poorly fitted or top-dose-only effect, or another doubt; inactive = no such curve, though single readings can be large; an effect the other way counts as inactive or inconclusive.

SMILES	PTHR1 ag	GLP1R inv ag	HEK293 tox	IDH1 R132H inh	LDHA inh	GLP-1R agonist
C=C(Br)Cn1c(CCC)nc2ccccc21	-16%[57.5 µM]	3.5µM*	6%	5%	-1	5%
Cc1ccc(CNC(=O)c2ccc(CSCc3ccc(Cl)cc3)o2)cc1	i	10µM*	3%	15%	-1	·
CCC1C(=O)C(C)(C)C(=O)OC1c1ccc([N+](=O)[O-])cc1 (stereo unspecified)	-12%	-7%	-8%	0%	-2	15%
COc1cccc2c1[C@@H]1CN(CCCCn3c(=O)[nH]c4c(sc5ncc(-c6ccccc6)nc54)c3=O)C[C@@H]1CO2	26%	10µM*	-22%	4%	-3	-3%
COc1ccc(NC(=O)CSc2ncnc3ccccc23)c(OC)c1	·	·	·	·	5	·
CC1CC=C(c2ccccc2)C(=S)N1 (stereo unspecified)	i	10µM*	?	1%	0	1%
Cc1ccc(NC(=O)CC2Nc3ccccc3NC2=O)cc1C (stereo unspecified)	?	13%	0%	7%	-4	6%
CCCc1cc(C(=O)N2CCCC(Cc3cccc(Cl)c3)(C(=O)OCC)C2)n(C)n1 (stereo unspecified)	-27%	11µM*	-10%	3%	-1	6%
COc1ccc(NC(C)=[N+](C)CCNS(=O)(=O)c2ccc(Cl)cc2)cc1Cl	i	-15%	-3%	0%	-14	-3%
CN(C)c1ccc(CNC(=O)CCNS(=O)(=O)c2cc(Br)cnc2N)cc1	i	4.5µM*	-5%	-8%	-1	-4%
O=C(CSc1nnc(-c2ccc(Cl)cc2)n1CC1CCCO1)Nc1ccccc1 (stereo unspecified)	·	·	·	·	6	·
O=C(OCc1ccccc1)N1CCC2CC1c1cc(-c3cc4ccccc4o3)ccc12 (stereo unspecified)	i	6%	-2%	13%	-33*	-1%
Cn1c(CO)cnc1SCC(=O)c1ccc(Cl)cc1	-33%	7.1µM*	-28%	0%	1	-5%
CCC(C)Sc1cc(-c2nc3ccccn3c2NC2CCCCC2)ccc1OC (stereo unspecified)	-49%	5.6µM*	-22%	7%	4	-1%
CCNc1nc(NC(C)(C)C)nc(SC(C(C)=O)C(C)=O)n1	-16%	8.9µM*	-10%	-2%	2	-5%
CC1(C)Cc2cccc(C(=O)Nc3ccncc3)c2O1	-22%	-14%	-4%	16%	-10	18%
O=c1cc(N2CCCCC2)c(-c2ccccc2)nn1Cc1ccc(F)cc1	i	2µM*	-5%	-3%	2	-3%
Cc1ccc2nc3c(cc2c1)CN(Cc1ccco1)C(=NCC1CCCO1)S3 (stereo unspecified)	-14%[57.5 µM]	2.2µM*	-11%	1%	4	-2%
COc1ccc(NC(=O)C2CCN(c3nc4ccccc4nc3OC)CC2)cc1OC	·	·	·	·	-7	·
Cc1c(C#N)c(N)nc2c3c(sc12)NC(=O)CC3c1ccc(F)cc1 (stereo unspecified)	9%	58%	15%	7%	17	0%
COc1cccc(C(=O)Nc2nnc(-c3ccc(Cl)cc3)o2)c1	-6%	10µM*	-29%	-10%	1	-2%
CC(C)(C)c1ccc(-c2nnc(SCCC#N)n2C2CCCC2)cc1	-13%[57.5 µM]	10µM*	-16%	2%	-1	3%
CCN1CCN(CCOc2cccc(Oc3ccccc3)c2)CC1	i	?	-17%	-11%	-33*	6%
Cc1ccc(-c2nc(CC(=O)NCCc3ccccc3F)cs2)o1	·	·	·	·	-33*	·
COc1cc(NC(=O)C(C)n2nc(-c3ccccc3)c3c(c2=O)CCCC3)cc(OC)c1 (stereo unspecified)	·	·	·	·	-32*	·
SMILES	PTHR1 ag	GLP1R inv ag	HEK293 tox	IDH1 R132H inh	LDHA inh	GLP-1R agonist
Cn1cc(C(C(=O)O)N2CCN(C=O)CC2)c2ccc(C(=O)O)cc21 (stereo unspecified)	·	·	·	·	-4	·
C=CCn1c(=O)c2c(nc(-n3nc(C)c(C)c3C)n2CC(=C)C)n(C)c1=O	·	·	·	·	-32*	·
Cc1cc(Nc2cccc(Cl)c2)nc(NCc2ccccc2)n1	-25%	10µM*	-11%	2%	-2	17%
COc1ccccc1OCC(=O)Nc1oc(-c2ccccc2)c(-c2ccccc2)c1C#N	-21%	?	3%	-1%	-2	-14%
FC(F)(F)c1ccc(Cl)c(N/N=C/c2ccccc2)c1	·	·	·	·	10	·
Cc1ccc(SC[C@H](C)CN2CC[C@H](C(C)(C)C)CCC2=O)cc1	-2%	10µM*	1%	-2%	7	10%
Cc1ccc(N(CC(=O)NC2CCCCC2)C(=O)c2ccc(C)s2)cc1	i	?	-14%	5%	-9	-1%
CC(=O)Nc1ccc(NC(=O)c2cn(C)c3ccccc23)cc1	·	·	·	·	-1	·
Cc1cc(NC(=O)NCC(c2cccs2)N2CCOCC2)n(C)n1 (stereo unspecified)	·	·	·	·	2	·
Cc1c(NC(=O)C(C)(C)Oc2ccc(Cl)cc2)cccc1-c1nc2ccccc2o1	-44%	11µM*	22%	-2%	-5	·
CCOC(=O)C1=C(c2ccccc2)NC(N)=NC1c1ccc(OCc2ccc(C(=O)OC)cc2)cc1 (stereo unspecified)	i	8.9µM*	?	-6%	-2	8%
Cc1ccc(-c2nc(C)c(C(=O)O)s2)cc1	-18%	10µM*	-7%	-3%	-5	-4%
COC(=O)c1[nH]c2cc(OC)ccc2c1NC(=O)CN1CCN(c2cccc(C)c2)C(C)C1 (stereo unspecified)	-6%	8.9µM*	?	-1%	-4	-8%
Cc1cccc(C2c3[nH]c4ccccc4c3CCN2C(=O)c2noc3c2CCCC3)n1 (stereo unspecified)	-33%	7.1µM*	-9%	-1%	0	17%
O=C(c1ccco1)N1CCN(CCOCCOc2cccc3ccccc23)CC1	i	0%	-5%	0%	1	3%
CCNc1ccc(S(=O)(=O)N(C)C)cc1[N+](=O)[O-]	-12%	32%	10%	-10%	-37*	-1%
O=C(c1ccc2c(=O)n3c(nc2c1)CCCCC3)N1CCN(c2ccc(F)cc2)CC1	-10%	5µM*	4%	-3%	-12	18%
Cc1cccc(N(C(=O)CNC(=O)c2ccco2)C(C(=O)NC2CCCC2)c2ccncc2)c1C (stereo unspecified)	i	-6%	-19%	8%	-4	2%
